Results: PubChem BioAssay (EPA / NIEHS)
Calls of active or inactive are those of the source. How the source made its calls: active means hit-call score of the fitted dose curve at least 0.9, where 1 is the maximum; inactive means score below 0.9.

molecular target: Hypoxia-inducible factor 1-alpha (Homo sapiens) (UniProt Q16665); assay: ATG_HIF1a_CIS: Attagene CIS-FACTORIAL HepG2 Assay for human Hypoxia Inducible Factor 1 (HIF1A) (AID 2282951); settings: HepG2 Attagene cis-factorial HIF1a reporter transcription; actives raise or lower the signal
Sequence (Q16665 whole entry, looked up): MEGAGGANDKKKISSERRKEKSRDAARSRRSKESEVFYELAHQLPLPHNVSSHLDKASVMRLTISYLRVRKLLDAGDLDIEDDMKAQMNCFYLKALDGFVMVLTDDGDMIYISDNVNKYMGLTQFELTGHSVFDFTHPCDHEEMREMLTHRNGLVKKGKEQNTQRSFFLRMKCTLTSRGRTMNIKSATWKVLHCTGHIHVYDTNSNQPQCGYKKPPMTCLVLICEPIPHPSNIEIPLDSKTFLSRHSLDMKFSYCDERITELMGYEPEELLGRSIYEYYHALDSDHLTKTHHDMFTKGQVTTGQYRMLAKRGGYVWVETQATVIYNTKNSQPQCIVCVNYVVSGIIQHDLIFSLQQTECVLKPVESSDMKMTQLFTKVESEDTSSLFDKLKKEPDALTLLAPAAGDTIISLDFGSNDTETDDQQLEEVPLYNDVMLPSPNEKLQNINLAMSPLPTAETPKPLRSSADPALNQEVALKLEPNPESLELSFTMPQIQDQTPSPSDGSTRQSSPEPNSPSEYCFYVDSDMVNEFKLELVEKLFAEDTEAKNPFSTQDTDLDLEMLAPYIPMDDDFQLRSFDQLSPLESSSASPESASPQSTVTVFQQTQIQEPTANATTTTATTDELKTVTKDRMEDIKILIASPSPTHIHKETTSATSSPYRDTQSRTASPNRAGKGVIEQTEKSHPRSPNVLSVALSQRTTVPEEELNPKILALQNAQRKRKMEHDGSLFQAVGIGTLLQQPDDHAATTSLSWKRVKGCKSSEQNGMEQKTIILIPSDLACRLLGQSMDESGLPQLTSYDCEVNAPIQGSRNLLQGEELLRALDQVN
Protocol: ATG_CIS is a cell-based, multiplexed-readout assay that uses HepG2, a human liver cell line, with measurements taken at 24 hours after chemical dosing in a 24-well plate.ATG_HIF1a_CIS is one of 52 assay component(s) measured or calculated from the ATG_CIS assay. It is designed to make measurements of mRNA induction, a form of inducible reporter, as detected with fluorescence intensity signals by Reverse transcription polymerase chain reaction (RT-PCR) and Capillary electrophoresis technology.Data from the assay component ATG_HIF1a_CIS was analyzed into 1 assay endpoint. This assay endpoint, ATG_HIF1a_CIS, was analyzed with bidirectional fitting relative to DMSO as the negative control and baseline of activity. Using a type of inducible reporter, measures of mRNA for gain or loss-of-signal activity can be used to understand the reporter gene at the transcription factor-level as they relate to the gene HIF1A. Furthermore, this assay endpoint can be referred to as a primary readout, because this assay has produced multiple assay endpoints where this one serves a reporter gene function. To generalize the intended target to other relatable targets, this assay endpoint is annotated to the dna binding intended target family, where the subfamily is basic helix-loop-helix protein.
Human liver HepG2 cells are transiently transfected with multiple reporter transcription units (MRTUs) in 6-well plates using FuGene 6 reagent (Roche; 3 ml FuGene/1 mg DNA). The MRTU constructs are regulated by a cis-regulating element (promoter). […] A major difference between the CIS and TRANS system is that in CIS activities of endogenous TFs are measured, whereas the TRANS assay evaluates changes in activities of exogenous, chimeric NR-Gal4 proteins. […] At the end of 24 hour incubation, total RNA was isolated using TriZol reagent (Invitrogen). The isolated RNA is then reverse-transcribed using oligo(dT) primer and Mo-MLV reverse transcriptase (Invitrogen) with DNAse I (Ambion) treatment for 30 min. The one-tenth of the produced cDNA was amplified by PCR using Taq DNA polymerase (Invitrogen) and two reporter sequence-specific primers. The PCR products were fluorescently labeled by primer extension with 6-arboxyfluorescein (6-FAM) 5'-labeled reporter sequence-specific primer (2 min at 95 C, 20 s at 68 C and 10 min at 72 C) and these products were digested with 5U of HpaI (New England Biolabs) for 2h at 37 C. The fragments were purified using Qiaquick PCR columns (Qiagen), analyzed on an ABI 3130xL genetic analyzer (Applied Biosystems) with peak positions identified by using a set of X-rhodamine (ROX)-labeled MapMarker1000 molecular weight standards (BioVentures). The raw capillary electrophoresis data was processed using Attagraph software (Attagene).

Compound	outcome	AC50
c1ccc(CCCc2ccncc2)cc1	inactive	
CCCCCC(C)O (stereo not given)	inactive	
O=c1c2ccccc2nnn1CCl	inactive	
CC(C)(c1cc(Br)c(OCCO)c(Br)c1)c1cc(Br)c(OCCO)c(Br)c1		6.89 µM (active)
O=C(Nc1cccc(C(F)(F)F)c1)c1cc(Br)cc(Br)c1O		19.9 µM (active)
CCOC(=O)N1CCC(=C2c3ccc(Cl)cc3CCc3cccnc32)CC1		7.91 µM (active)
CCCCCCC1(C)CCC(=O)O1 (stereo not given)	inactive	
C=CC(C)(CCC=C(C)C)OC(=O)C(C)C (stereo not given)	inactive	
Cc1cccc(OCCOc2cccc(C)c2)c1	inactive	
CCCCCCCCCCC=CC#N	inactive	
O=C1CCCCCN1SSN1CCCCCC1=O	inactive	
CC1OC1C1CCC2(C)OC2C1 (stereo not given)	inactive	
NC(=O)NNC(N)=O	inactive	
CCCCCCOC(=O)C(C)CC (stereo not given)	inactive	
Oc1ccc(Cl)cc1Cc1cc(Cl)ccc1O		11.1 µM (active)
Nc1cccc(C(F)(F)F)c1	inactive	
[Cl][Nd]([Cl])[Cl]	inactive	
O=C1Nc2ccccc2C1(c1ccc(O)cc1)c1ccc(O)cc1		57.2 µM (active)
OCCCS	inactive	
SCCc1cnccn1	inactive	

Compound	outcome	AC50
Cc1ccc(OC(=O)CC(C)C)cc1	inactive	
CC(=O)Oc1ccc(C(C)=O)cc1	inactive	
N=c1ccn2c(n1)O[C@H]1[C@H](O)[C@@H](CO)O[C@H]12	inactive	
CCCNC(=O)NS(=O)(=O)c1ccc(Cl)cc1	inactive	
CN(C)c1ccc(C(=N)c2ccc(N(C)C)cc2)cc1		0.816 µM (active)
CCCCCCCCCCCSCC(=O)O		124 µM (active)
O=CN1CCCCC1	inactive	
CC(C)CCCC(C)CC=O (stereo not given)	inactive	
CC(C)=CC1CC(C)CCO1 (stereo not given)	inactive	
O=c1c2ccccc2oc2ccccc12	inactive	
CCCCCCCCCCc1ccccc1	inactive	
Cc1ccccc1C	inactive	
CCCCCCCC/C=C\CCCCCCCC(=O)O	inactive	
C=CC(C)(CCC=C(C)C)OC(=O)CC(C)C (stereo not given)	inactive	
C=C(C)c1cccc(C(C)(C)N=C=O)c1	inactive	
ON(Cc1ccccc1)Cc1ccccc1	inactive	
COc1cc(C)ccc1C(C)C	inactive	
CCCCC/C=C\C/C=C\CCCCCCCC(=O)OC	inactive	
CC(C)c1ccc2cc(C(C)C)ccc2c1	inactive	
C=C[Si](OC(C)=O)(OC(C)=O)OC(C)=O	inactive	
